Drawing on PubChem BioAssay AID1053124 (Broad Institute, 2014), this text covers outcome for 40 molecules.

Potency and affinity values are given separately. Activity calls are given as the source filed them.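 Rule for the calls: active = cell killing whose fitted half-effect concentration is at most twice the top valid dose tested; inconclusive = flat curve with 30 to 70% killing, or a poor fit; inactive = effect in the rising direction, plus the rest.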

This test can be described thus: viability loss in A549 lung cells – cell-based, ATP luminescence, cherry-pick, set 2, cytotoxicity control, dose response (AID 1053124). The settings on record: ATP luminescence (CellTiter-Glo), 72 h; series mostly up to 26 µM.
In the case of `O=C(NCc1ccc(F)cc1)C1CCCN1C(=O)Nc1cccc(F)c1` (stereo not given), the molecule was called inactive.

As to `O=c1oc2c(CN3CCCCC3)c(O)ccc2cc1-c1nc2ccccc2[nH]1`, the outcome was inactive.

As for `O=c1[nH]c2ccccc2nc1/C=C/c1ccccc1`, the molecule was classed as inactive.

In the case of `CCOc1ccc(C2C(C#N)=C(N)Oc3cc(O)ccc32)cc1OCC` (stereo not given), the outcome was inactive.

Turning to `CCOc1ccc(-n2c(SCC(=O)Nc3nccs3)nnc2-c2ccoc2C)cc1`, the call was inactive.

For the molecule `Cc1cc(-n2c(=O)c(C#N)cc3c(=O)n4cccc(C)c4nc32)no1`, the molecule was classed as inactive.

On to `Nc1cccc2c1C(=O)N(c1ccccc1)C2=O`, for which the result was inactive.

In the case of `CCn1c(=N)c(S(=O)(=O)c2ccccc2)cc2c(=O)n3ccccc3nc21`, the result was inactive.

For the molecule `COCc1cc(C)nc(SCC(=O)Oc2ccc(Cl)cc2)c1C#N`, the call was inactive.

Consider `CC(=O)Oc1ccc(C(=O)Nc2cc(C)on2)cc1`, for which the result was inactive.

Turning to `CCOC(=O)C1CCCN(CCCc2ccccc2)C1` (stereo not given), the call was inactive.

Regarding `COc1cccc(N2CCN(C(=O)C3CCCN(S(=O)(=O)c4cnc[nH]4)C3)CC2)c1` (stereo not given), the molecule was called inactive.

Consider `Cc1cccn2c(=O)c(/C=C(\C#N)C(=O)NC3CCS(=O)(=O)C3)c(N3CCC(C(N)=O)CC3)nc12` (stereo not given), for which the result was inactive.

Take `O=C(Cn1ccc([N+](=O)[O-])n1)N1CCCCCC1`: the call was inactive.

As to `CCc1cccc(C)c1NC(=S)NCc1ccc2c(c1)cc(C)n2C`, the molecule was called inactive.

Regarding `NC(=O)c1c(NC(=O)Cc2ccccc2)sc2c1CCN(Cc1ccccc1)C2`, the outcome was inactive.

Consider `COCCNC(=O)c1cc2c(=O)n3cccc(C)c3nc2n(Cc2ccncc2)c1=N`, for which the call was inactive.

In the case of `CC1CCN(S(=O)(=O)N2CCC(C(=O)NC3CCCC3)CC2)CC1`, the molecule was called inactive.

Regarding `CCOC(=O)c1oc2c(CN3CCN(CCO)CC3)c(O)c(CC)cc2c(=O)c1-c1nc2ccccc2s1`, the call was inactive.

As for `Cc1ccc(NC(=O)Nc2ccnc(-c3cccnc3)n2)cc1`, the molecule was classed as inactive.

`CCOCCCNC(=S)N1CCCN(c2nc3cc(C)c(C)cc3cc2C#N)CC1`: the call was inactive.

`CCN1C=C(C(=O)OC)C(c2cccc(OC)c2OC)C(C(=O)OC)=C1`: the result was inactive.

Regarding `COC(=O)C1=CN(Cc2ccc(OC)c(OC)c2)C=C(C(=O)OC)C1c1cccc(F)c1`, the result was inactive.

Take `CC1(C)CC(=O)C2=C(C1)OC(N)=C(C#N)[C@@H]2c1ccccc1[N+](=O)[O-]`: the molecule was classed as inactive.

Consider `CCC(=O)N1C(C(=O)NCc2ccc(OC)cc2)CSC1c1ccc(OC)cc1` (stereo not given), for which the outcome was inactive.

With `O=C(O)c1[nH]c2ccccc2c1C(c1cc(Br)ccc1O)c1c(C(=O)O)[nH]c2ccccc12`, the molecule was classed as inactive.

In the case of `CC(=O)N=c1c(C#N)cc2c(=O)n3ccccc3nc2n1CCCOC(C)C`, the result was inactive.

Regarding `Cc1c(C(=O)NCc2cccc(C(F)(F)F)c2)sc(=O)n1Cc1ccc(C(=O)N(C)C)cc1`, the molecule was called inactive.

On to `O=C(O)c1ccc(N/N=C/c2ccc(-c3ccccc3Cl)o2)cc1`, for which the result was inactive.

As for `CCNc1nc2nc3ccc(C)cn3c(=O)c2cc1C(=O)NCC1CCCO1` (stereo not given), the molecule was called inactive.

`CCOC(=O)c1cc2c(=O)n3ccccc3nc2n(Cc2ccc(Cl)cc2)c1=N`: the result was inactive.

For `CCOc1ccc2nc(NCCCNS(=O)(=O)c3ccc(F)cc3)c(C#N)cc2c1`, the call was inactive.

Take `NC(=O)c1cc([N+](=O)[O-])ccc1NCc1cccnc1`: the result was inactive.

Consider `CCn1c(=NC(=O)CSC(C)=O)sc2cc(OC)ccc21`, for which the call was inactive.

As for `O=C(CCCn1c(=O)c2sccc2n(Cc2cc(=O)n3ccccc3n2)c1=O)NCc1ccco1`, the molecule was called inactive.

For the molecule `CCCn1c(=N)c(S(=O)(=O)c2ccccc2)cc2c(=O)n3ccccc3nc21`, the result was inactive.

In the case of `CCCCn1nc(NC(=O)c2cccs2)c2cc3cc(OC)ccc3nc21`, the result was inactive.

Turning to `COc1ccccc1N1CCN(C2CCC(C)CC2)CC1` (stereo not given), the molecule was classed as inactive.

Regarding `CSc1ccc(Cl)c(C(=O)N2CCOc3ccccc32)c1`, the outcome was inactive.

With `COc1ccc(C2C(C#N)=C(N)Oc3cc(O)ccc32)cc1Cl` (stereo not given), the outcome was inactive.
